Among the data in PubChem BioAssay (Tox21) are Potency values, retold here.

Assay [1] in a line: Nuclear factor erythroid 2-related factor 2/antioxidant responsive element (Nrf2/ARE) small molecule agonists: luciferase reporter gene qHTS assay in human keratinocytes (AID 1919969). Also: nearly all actives have a fitted effect of over 35% in size. Also: potency is read from the fitted curve at half-maximal effect.
In assay [2] the target is Gonadotropin-releasing hormone receptor (Homo sapiens) (UniProt P30968). In words: Human gonadotropin-releasing hormone receptor (GnRHR) small molecule agonists, calcium flux assay in GnRHR-HEK293 cells (AID 1920063). Also: nearly all actives have a fitted effect of over 35% in size. In a few lines: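 Compounds dissolved in DMSO are pin-transferred onto dye-loaded GnRHR-HEK293 cells, which were seeded 18 h before at 37 C/5% CO2. Calcium signal is read as fluorescence intensity at 1 s intervals for 3 min.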
Chain of Gonadotropin-releasing hormone receptor (Homo sapiens) (P30968 whole entry, looked up): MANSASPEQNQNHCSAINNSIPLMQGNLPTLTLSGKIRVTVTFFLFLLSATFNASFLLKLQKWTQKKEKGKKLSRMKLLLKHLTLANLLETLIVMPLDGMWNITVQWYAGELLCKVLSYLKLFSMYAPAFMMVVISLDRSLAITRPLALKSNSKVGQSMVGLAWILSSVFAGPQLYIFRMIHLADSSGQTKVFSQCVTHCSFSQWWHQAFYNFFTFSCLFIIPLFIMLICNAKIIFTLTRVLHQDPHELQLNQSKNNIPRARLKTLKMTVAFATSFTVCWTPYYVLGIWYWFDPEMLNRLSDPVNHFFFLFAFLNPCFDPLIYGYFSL
A general note: Calcium flux is commonly read through the fluorescence of an indicator in the cells.

Assay [3] is described as follows: G protein-coupled receptor (GPCR) small molecule agonists, calcium flux assay: HEK293 wild type cell line counter screen (AID 1920065). Put shortly:
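Tox21 10K compounds, 15 concentrations each in triplicate, pin-transferred in DMSO onto dye-loaded cells; kinetic read at 480/540 nm for 3 min, 1 s intervals.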

Assay [4] in a line: p53 small molecule agonists, cell-based qHTS assay with human liver microsomes (AID 1963577). In a few lines: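 In this qHTS, p53 response-element beta-lactamase cells receive test compound together with a microsome/NADPH activating system (0.5 mg/mL final each) and are incubated 16 h at 37 C before LiveBLAzer fluorescence detection.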
Background: In qHTS, concentration-response curves come from the screen itself.

Assay [5] can be described thus: p53 small molecule agonists, cell-based qHTS assay with rat liver microsomes (AID 1963578). Put shortly: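 Agonist mode in p53RE-bla reporter cells, with compounds co-incubated 16 h at 37 C alongside 0.5 mg/mL rat liver microsomes and 0.5 mg/mL NADPH (final), followed by a 2 h LiveBLAzer detection step.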
Assay [6] is described as follows: p53 small molecule agonists, cell-based qHTS assay with rat liver microsomes: qHTS cell viability counter screen (AID 1963580). Also: nearly all actives have a fitted effect of over 45% in size. Put shortly:
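Cytotoxicity counter screen: intracellular ATP measured by CellTiter-Glo luminescence in the same wells as the beta-lactamase reporter read, on HCT-116 p53RE-bla cells exposed 16 h at 37 C to compounds with rat liver microsomes and NADPH, each 0.5 mg/mL final.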

Assay [7] can be described thus: p53 small molecule agonists, cell-based qHTS assay: qHTS cell viability counter screen (AID 1963581). Also: nearly all actives have a fitted effect of over 45% in size. Put shortly:
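ATP content measured by luminescence in HCT-116 p53RE-bla cells treated 16 h at 37 C, same wells as the reporter screen.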

A short description of assay [8]: p53 small molecule agonists, cell-based qHTS assay (AID 1963582; active = well fitted activation curve with a large enough effect in the signal ratio in the repeat runs, not every such curve was filed as active; the % refers to the signal ratio). Put shortly: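 16 h compound exposure (37 C) of p53 response element–bla cells, preceded by 5 h recovery at 37 C/5% CO2; read-out via LiveBLAzer B/G FRET substrate, 2 h RT, fluorescence intensity.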
The target of assay [9] is 5-hydroxytryptamine receptor 2A (Homo sapiens) (UniProt P28223). In words: 5-hydroxytryptamine receptor 2A (HTR2A) small molecule antagonists, cell-based qHTS assay (AID 1963586). Also: nearly all actives have a fitted effect of over 45% in size. Also: potency is read from the fitted curve at half-maximal effect. In a few lines: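 CHO cells stably expressing human HTR2A were plated for 18 h at 37 C, then loaded with calcium dye for 1 h. Compounds were preincubated 5 min at room temperature before DOI (4 nM solution) was added. Kinetic fluorescence was read for 3 min.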
Chain of 5-hydroxytryptamine receptor 2A (Homo sapiens) (P28223 whole entry, looked up): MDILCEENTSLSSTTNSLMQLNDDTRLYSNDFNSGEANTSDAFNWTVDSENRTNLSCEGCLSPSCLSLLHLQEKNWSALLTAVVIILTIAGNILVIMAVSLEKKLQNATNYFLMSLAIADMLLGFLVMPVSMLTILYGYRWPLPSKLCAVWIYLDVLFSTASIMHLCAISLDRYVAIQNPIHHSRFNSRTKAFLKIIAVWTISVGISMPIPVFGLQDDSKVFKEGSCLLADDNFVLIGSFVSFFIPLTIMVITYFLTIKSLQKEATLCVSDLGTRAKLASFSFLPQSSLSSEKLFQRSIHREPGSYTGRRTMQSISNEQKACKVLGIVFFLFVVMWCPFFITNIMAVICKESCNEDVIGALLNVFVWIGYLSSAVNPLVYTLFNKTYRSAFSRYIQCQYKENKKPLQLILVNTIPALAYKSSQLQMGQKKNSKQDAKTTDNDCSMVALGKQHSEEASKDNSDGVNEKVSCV

The target is the same in assay [10]. The assay can be described thus: 5-hydroxytryptamine receptor 2A (HTR2A) small molecule agonists, cell-based qHTS assay (AID 1963587). Also: nearly all actives have a fitted effect of over 30% in size. Also: potency is read from the fitted curve at half-maximal effect. In a few lines:
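CHO cells stably expressing human HTR2A, plated 18 h, loaded with calcium dye 1 h at 37 C. Agonist mode: compounds added and intracellular calcium fluorescence recorded kinetically for 2 min at 1 sec intervals.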

Assay [11] addresses Muscarinic acetylcholine receptor M1 (Homo sapiens) (UniProt P11229). In words: Cholinergic receptor muscarinic 1 (CHRM1) small molecule antagonists, cell-based qHTS assay (AID 1963588). Also: nearly all actives have a fitted effect of over 40% in size. Put shortly:
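Compounds were tested at 15 concentrations in three independent runs. Dye-loaded CHRM1-CHO cells were exposed 5 min at room temperature before stimulation by acetylcholine added at 50nM. Intracellular calcium was read kinetically on FDSS for 3 min.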

For assay [12] the target is unchanged. In words: Cholinergic receptor muscarinic 1 (CHRM1) small molecule agonists, cell-based qHTS assay (AID 1963589). Also: nearly all actives have a fitted effect of over 35% in size. Put shortly:
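Homogeneous fluorescence calcium flux, agonist mode. Human M1-expressing CHO cells; compound dosed at 15 concentrations, three independent runs; signal sampled every 1 sec.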

Assay [13] in a line: cAMP Responsive Elements (CRE) small molecule agonists, cell-based qHTS assay (AID 1963590). Put shortly:
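HEK 293T cells stably bearing CRE-bla were plated at 2,000 cells per well and rested 18 h. Compounds, positive controls or DMSO were added for 3 h at 37 C. LiveBLAzer B/G substrate was then loaded for 2 h at room temperature.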

Assay [14] is described as follows: cAMP Responsive Elements (CRE) small molecule antagonists, cell-based qHTS assay (AID 1963591; active = well fitted inhibition curve with a large enough effect in the signal ratio in the repeat runs, not every such curve was filed as active; the % refers to the signal ratio). Put shortly:
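First, CRE-bla HEK293T cells settled 18 h at 37 C. Next, compound and 0.25 uM final NKH477 were applied for 3 h. Last, LiveBLAzer B/G substrate was loaded for 2 h at room temperature.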

Assay [15] has as its target Beta-2 adrenergic receptor (Homo sapiens) (UniProt P07550). In words: Adrenergic beta2 receptor (ADRB2) small molecule antagonists, cell-based qHTS assay (AID 1963592). Also: series mostly up to about 92 µM; nearly all actives have a fitted effect of over 50% in size. Put shortly: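 Assay format: CHO-ADRB2 cells, 18-20hr seeding at 37C/5% CO2, then compound plus 1nM isoproterenol agonist mix for 0.5hr RT. Homogeneous time-resolved fluorescence cAMP detection after 1hr, expressed as 665/615 nm ratio.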

For assay [16] the target is unchanged. The assay can be described thus: Adrenergic beta2 receptor (ADRB2) small molecule agonists, cell-based qHTS assay (AID 1963593).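 Also: CHO cells stably overexpressing human ADRB2.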 In a few lines:
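CHO cells stably over-expressing ADRB2 were plated overnight at 37C, then dosed with compounds plus a stimulation mix containing 100uM IBMX and 25uM Ro-20-1724 for 0.5hr at room temperature. cAMP was measured by HTRF competition, 1hr.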

Assay [17] deals with KiSS-1 receptor (Homo sapiens) (UniProt Q969F8). The assay can be described thus: Human kisspeptin (KISS1R) small molecule agonists, calcium flux assay in KISS1R-HEK293 cells (AID 1920064; active = well fitted activation curve with a large enough effect in the repeat runs). In a few lines:
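Cell line: HEK293, stable human KISS1R. Dye loading 1 h at 37 C after 18 h culture. Read: kinetic fluorescence, 480/540 nm, 3 min at 1 s intervals.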

A short description of assay [18]: p53 small molecule agonists, cell-based qHTS assay with human liver microsomes: qHTS cell viability counter screen (AID 1963579). Also: nearly all actives have a fitted effect of over 45% in size. Also: potency is read from the fitted curve at half-maximal effect. In a few lines:
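Metabolically activated exposure: compounds, human liver microsomes and NADPH (0.5 mg/mL final apiece) were added to p53RE-bla cells seeded 5 h earlier, left 16 h at 37 C, and then assessed for viability by CellTiter-Glo luminescence.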

Assay [19] has as its target D(2) dopamine receptor (Homo sapiens) (UniProt P14416). In words: Dopamine D2 receptor (DRD2) small molecule agonists, cell-based qHTS assay (AID 1963594). Also: nearly all actives have a fitted effect of over 35% in size. In a few lines: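 HEK293 cells stably expressing human DRD2, pre-treated with PDE inhibitor Ro20-1724 (0.1 mM final) and compound 10 min at room temperature, then stimulated with NKH477 (200nM […]) for 30 min. cAMP read by HTRF (665/620 nm).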

Assay [20] has the same target. The assay can be described thus: Dopamine D2 receptor (DRD2) small molecule antagonists, cell-based qHTS assay (AID 1963595; active = well fitted inhibition curve with a large enough effect in the signal ratio in the repeat runs, with a control signal flat; the % refers to the signal ratio). Put shortly: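 HEK293 cells stably expressing DRD2, preincubated with 0.1 mM Ro20-1724 and compounds 10 min, were stimulated with 200 nM NKH477 plus 12 nM quinpirole for 30 min at room temperature; cAMP measured by HTRF (665/620 nm).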

The structures appear in SMILES notation. Several values for one entry are separate records, joined by “and”; a condition that tells them apart may be missing. Equal values may be shown once. Inconclusive results are not listed. Some compounds were tested as several samples or in several runs, with calls that do not always agree. Activity calls are given as the source filed them. Unless noted, calls follow the shape of the full dose curve.

Chain of KiSS-1 receptor (Homo sapiens) (Q969F8 whole entry, looked up): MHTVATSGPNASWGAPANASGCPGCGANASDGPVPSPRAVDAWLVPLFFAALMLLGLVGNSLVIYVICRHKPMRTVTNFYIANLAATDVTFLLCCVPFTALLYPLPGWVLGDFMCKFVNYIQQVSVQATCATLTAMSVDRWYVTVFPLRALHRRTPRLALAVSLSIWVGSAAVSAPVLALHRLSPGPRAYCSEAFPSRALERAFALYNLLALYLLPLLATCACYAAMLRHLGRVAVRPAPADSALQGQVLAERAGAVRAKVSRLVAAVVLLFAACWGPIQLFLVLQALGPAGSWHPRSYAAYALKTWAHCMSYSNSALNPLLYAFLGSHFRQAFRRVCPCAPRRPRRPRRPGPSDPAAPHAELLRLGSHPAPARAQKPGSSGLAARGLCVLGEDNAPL
Chain of Beta-2 adrenergic receptor (Homo sapiens) (P07550 whole entry, looked up): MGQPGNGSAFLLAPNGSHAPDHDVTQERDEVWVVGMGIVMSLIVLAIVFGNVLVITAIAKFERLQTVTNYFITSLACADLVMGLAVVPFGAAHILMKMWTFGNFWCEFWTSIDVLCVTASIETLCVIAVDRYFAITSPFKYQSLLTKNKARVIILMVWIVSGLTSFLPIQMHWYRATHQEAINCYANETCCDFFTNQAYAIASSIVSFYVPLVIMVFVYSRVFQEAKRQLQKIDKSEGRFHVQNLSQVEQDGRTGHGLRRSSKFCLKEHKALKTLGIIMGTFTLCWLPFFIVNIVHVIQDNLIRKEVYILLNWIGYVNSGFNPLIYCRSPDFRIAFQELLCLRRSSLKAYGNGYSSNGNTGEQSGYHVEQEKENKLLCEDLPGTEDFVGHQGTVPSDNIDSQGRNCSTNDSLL
Chain of D(2) dopamine receptor (Homo sapiens) (P14416 whole entry, looked up): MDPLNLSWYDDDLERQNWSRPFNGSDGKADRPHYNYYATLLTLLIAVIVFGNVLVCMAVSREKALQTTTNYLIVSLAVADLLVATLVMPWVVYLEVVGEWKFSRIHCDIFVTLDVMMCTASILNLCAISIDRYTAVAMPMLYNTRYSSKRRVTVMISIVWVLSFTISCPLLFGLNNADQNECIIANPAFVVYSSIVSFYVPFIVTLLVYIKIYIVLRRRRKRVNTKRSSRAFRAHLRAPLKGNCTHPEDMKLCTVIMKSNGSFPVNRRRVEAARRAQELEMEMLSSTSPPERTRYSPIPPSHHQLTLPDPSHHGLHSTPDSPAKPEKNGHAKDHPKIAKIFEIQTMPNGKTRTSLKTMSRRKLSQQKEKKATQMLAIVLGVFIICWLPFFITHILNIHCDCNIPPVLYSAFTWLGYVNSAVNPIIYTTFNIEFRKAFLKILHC
Chain of Muscarinic acetylcholine receptor M1 (Homo sapiens) (P11229 whole entry, looked up): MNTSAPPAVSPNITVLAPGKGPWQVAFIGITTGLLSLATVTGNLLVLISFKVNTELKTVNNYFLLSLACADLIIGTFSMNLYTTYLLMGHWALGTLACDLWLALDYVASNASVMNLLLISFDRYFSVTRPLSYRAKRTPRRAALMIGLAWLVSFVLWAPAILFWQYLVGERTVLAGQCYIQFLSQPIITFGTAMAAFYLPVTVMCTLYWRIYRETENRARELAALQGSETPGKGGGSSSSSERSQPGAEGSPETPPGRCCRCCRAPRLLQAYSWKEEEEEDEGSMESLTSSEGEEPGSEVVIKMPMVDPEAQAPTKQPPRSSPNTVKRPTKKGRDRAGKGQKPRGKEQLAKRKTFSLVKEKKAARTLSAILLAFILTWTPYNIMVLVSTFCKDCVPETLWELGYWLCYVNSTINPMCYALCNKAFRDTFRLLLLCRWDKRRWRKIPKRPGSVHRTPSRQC

Consider `CC1=C2[C@H]3OC(=O)[C@@H](C)[C@@H]3CC[C@@]2(C)C=CC1=O`, for which the Potency result in [1], in assay [2], in [3], in assay [4], in assay [5] and in assay [6] was “inactive” throughout. The Potency result in assay [7], in [8], in assay [9], in assay [10], in [11] and in assay [12] was “inactive” each time. The Potency result in assay [13], in [14], in [15] and in [16] was “inactive” in each case.

Turning to `N#CC(Br)Br`, the Potency result in assay [1], in [2], in assay [17], in assay [18], in [6] and in assay [7] was “inactive” each time. The Potency result in assay [9], in assay [10], in [11], in assay [12], in assay [13] and in [14] was “inactive” throughout. The Potency entry in assay [15], in assay [16] and in assay [19] was “inactive” throughout.

Consider `CCOP(=S)(OCC)OP(=S)(OCC)OCC`, for which the Potency entry in [1], in assay [2], in assay [17], in assay [3], in assay [18] and in [6] was “inactive” throughout. The Potency entry in [7], in assay [8], in [9], in assay [10], in assay [11] and in [12] was “inactive” throughout. In addition, the Potency entry in assay [13], in assay [14], in assay [15], in assay [16], in assay [19] and in [20] was “inactive” throughout.

As for `CCCCCCCCCCCCn1cc[n+](C)c1`, the Potency entry in assay [17], in assay [13], in [14], in assay [16], in assay [19] and in assay [20] was “inactive” throughout. In addition, the Potency entry in [9] was “inactive and 33.7 µM (active)”.

Consider `CCCCCC[n+]1ccccc1`, for which the Potency is 69.2 µM (active) and 69 µM (active) and inactive in [1]; 11.6 µM (active) and 9.19 µM (active) and inactive in [18]. For the same molecule, the Potency result in assay [2], in assay [17], in assay [3], in [6], in [7] and in assay [13] was “inactive” in each case. The Potency entry in assay [14], in assay [15], in [16], in assay [19] and in [20] was “inactive” each time.

Regarding `C1CN2CCN1CC2`, the Potency entry in assay [1], in assay [17], in assay [3], in [18], in [6] and in assay [7] was “inactive” in each case. Further, the Potency result in assay [9], in assay [11], in assay [13], in [14], in assay [15] and in assay [16] was “inactive” each time. Moreover, the Potency result in assay [19] and in assay [20] was “inactive” each time. Moreover, the Potency result in [10] was “inactive and 54.9 µM (active)”.

On to `CCCCCCCCCCCC(=O)O`, for which the Potency entry in [1], in assay [2], in [17], in assay [3], in assay [18] and in assay [6] was “inactive” throughout. For the same molecule, the Potency result in assay [7], in assay [9], in assay [10], in assay [11], in [12] and in assay [13] was “inactive” in each case. For the same molecule, the Potency result in assay [14], in assay [15], in [19] and in [20] was “inactive” each time.
